Compounds without any hit were thinned out: in the full panel of roughly 83,000, 20% have a hit.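 In brief: 96-well plates, 48 h treatment, single concentration, percent growth endpoint.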 Activity calls are given as the source filed them. Rule for the calls: active = growth percent below 10; inactive = the rest.
Each compound was assayed on MDA-MB-231 breast (assay: NCI-60 one-dose screen, 48 h (100 = growth as untreated, 0 = no growth, -100 = all killed)). Conditions: 10 µM.

| Compound | growth |
| --- | --- |
| CSc1nn(-c2ccccc2)c2ncnc(Oc3ccccc3)c12 | 98.3% (inactive) |
| COc1ccc(/C=C/C(=O)Nc2ccc(-c3nc4ccc(OC)cc4s3)cc2)cc1 | 111% (inactive) |
| O=C(/C=C/c1cc2ccccc2[nH]c1=O)c1ccc2c(c1)OCO2 | 94% (inactive) |
| COc1ccc(N2C(=O)C3c4[nH]c5ccc(OCc6ccccc6)cc5c4C4CCC(C(C)C)CC4C3C2=O)cc1 (stereo unspecified) | 101% (inactive) |
| COc1cc(C(=C2O[C@@H]([C@H]3COC(C)(C)O3)[C@H]3OC(C)(C)O[C@@H]23)c2cc(OC)c(OC)c(OC)c2)cc(OC)c1OC | 91.6% (inactive) |
| COc1ccccc1/C=C/C(=O)c1ccccc1 | 80.5% (inactive) |
| COc1ccc(C2=Nc3c(C)nn(-c4ccccc4)c3NC(c3ccc(Oc4ccnc5cc(Cl)ccc45)c(OC)c3)C2)cc1 (stereo unspecified) | 58% (inactive) |
| NC(=O)SCC(=O)Nc1ccc(S(N)(=O)=O)cc1 | 106% (inactive) |
| c1ccc([I+]c2ccccc2)cc1 | 87.6% (inactive) |
| CCN1CCCC1CNC(=O)c1ncc(-c2ccc(C(F)(F)F)cc2)c(NC2CCCCCC2)n1 (stereo unspecified) | 67.3% (inactive) |
| Cc1ccc(N=Nc2c(N)nc(N)[nH]c2=O)cc1C | 117% (inactive) |
| COc1ccc(/C=C2/CN(C(=O)c3ccc(C)cc3)C/C(=C\c3ccc(OC)cc3)C2=O)cc1 | 87.1% (inactive) |
| COc1cc(-c2cc(/C=C3\C(=O)Nc4cc(Cl)ccc43)[nH]n2)cc(OC)c1OC | 34.2% (inactive) |
| O=C(Nc1cccc(-n2cc(-c3ccncc3)c(-c3ccc(O)c(Cl)c3)n2)c1)c1ccc(N2CCOCC2)c(C(F)(F)F)c1 | -30.5% (active) |
| COc1ccccc1CNCCCN1C(=O)c2ccc3c4c(ccc(c24)C1=O)C(=O)N(CCCN)C3=O | 3.16% (active) |
| N=c1c2c(-c3ccccc3)c(-c3ccccc3)n(Cc3ccccc3)c2ncn1CCCO | 39% (inactive) |
| CCCC(F)C(=O)O (stereo unspecified) | 111% (inactive) |
| O=C(N/N=C\c1cc(Cl)ccc1[N+](=O)[O-])c1ccco1 | 95% (inactive) |
| COC(=O)c1ccc(=O)oc1 | 98.1% (inactive) |
| Oc1[nH]c2ccc(Cl)cc2c1/C=c1/ccc2c(c1)N=C(c1cc(F)cc(F)c1)N=2 | 79.3% (inactive) |
| CN(Cc1ccccc1)Cc1ccc([N+](=O)[O-])cc1I | 101% (inactive) |
| O=C(CCCCC(=O)Nc1ccc2c(c1)/C(=C/c1ccc[nH]1)C(=O)N2)NO | 94.4% (inactive) |
| O=C1/C(=C/c2ccc(Cl)cc2)SC(=Nc2ccc(Cl)cc2)N1Cc1nc2ccccc2[nH]1 | 59.2% (inactive) |
| O=C(C[P+](c1ccccc1)(c1ccccc1)c1ccccc1)C[P+](c1ccccc1)(c1ccccc1)c1ccccc1 | -71.3% (active) |
| N=C(N)c1ccc(-c2ccc(-c3ccccc3)o2)nc1 | 50.2% (inactive) |
| COc1cc(/C=C2\CCCC3=C2N=C2SC=NN2C3c2cc(OC)c(OC)c(OC)c2)cc(OC)c1OC (stereo unspecified) | 2.06% (active) |

Reference: PubChem BioAssay (NCI)
